# From the supplement of paper PMC10849652
# Of roughly 8,800 targets only a part is listed; those with a hit were picked by preference. About 0.5% of all pairs of compound and target were hits. Unmarked numbers belong to inactive results.
# Legend:
# Experiment in all cases: log2 fold change, soluble protein after heating vs DMSO (PISA); higher = thermal stabilisation; K562 lysate, 10 uM; active = over 0.2 and 3.5 SD of the protein, either way, in both replicates (recomputed)
# [1] = compound: Cc1cn(-c2cc(NC(=O)c3ccc(C)c(Nc4nccc(-c5cccnc5)n4)c3)cc(C(F)(F)F)c2)cn1 [nilotinib]
# Procedure, shortened: (§1)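 A 30 min treatment with 10 μM compound was applied to crude K562 extract at 1 mg/mL protein in PBS pH 7.4 with 1 mM MgCl2. Heating for 3 min spanned 48°C-58°C, after which aliquots were pooled, adjusted to 0.5% NP-40 at 4°C and spun at 21,000xg for 90 min. TMTpro 16plex LC-MS/MS of the supernatant, with channel sums equalised, gave values recorded as log-two fold change in thermal stability against solvent controls, from duplicates.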
# [2] = compound: Cc1nc(Nc2n[nH]c3c2CN(C(=O)N[C@H](CN(C)C)c2ccccc2)C3(C)C)c2sccc2n1
# Procedure, shortened: as §1
# [3] = compound: Cc1nc(Nc2ncc(C(=O)Nc3c(C)cccc3Cl)s2)cc(N2CCN(CCO)CC2)n1 [dasatinib]
# Procedure, shortened: as §1
# [4] = compound: Cc1ncc(-c2ccnc(Nc3ccc(S(C)(=O)=O)cc3)n2)n1C(C)C
# Procedure, shortened: as §1
# [5] = compound: Cn1cc(-c2ccc3c(c2)CCN3C(=O)Cc2cccc(C(F)(F)F)c2)c2c(N)ncnc21
# Procedure, shortened: as §1
# [6] = compound: Cn1cc(CNCC2CCN(c3ncc(C(=O)NO)cn3)CC2)c2ccccc21 [quisinostat]
# Procedure, shortened: as §1
# [7] = compound: Cn1cncc1[C@@](N)(c1ccc(Cl)cc1)c1ccc2c(c1)c(-c1cccc(Cl)c1)cc(=O)n2C [tipifarnib]
# Procedure, shortened: as §1
# [8] = compound: NC(=O)Nc1cc(-c2cccc(F)c2)sc1C(=O)N[C@H]1CCCNC1
# Procedure, shortened: as §1
# [9] = compound: NC(=O)c1cnc(N[C@@H]2CCCC[C@@H]2N)nc1Nc1cccc(-n2nccn2)c1
# Procedure, shortened: as §1
# [10] = compound: NC1(c2ccc(-c3nc4ccn5c(=O)[nH]nc5c4cc3-c3ccccc3)cc2)CCC1
# Procedure, shortened: as §1
# [11] = compound: NCC(=O)Nc1ccc(-n2nc(C(F)(F)F)cc2-c2ccc3c(ccc4ccccc43)c2)cc1
# Procedure, shortened: as §1
# [12] = compound: O=C(CCCCCCC(=O)Nc1ccccc1)NO [vorinostat]
# Procedure, shortened: as §1
# [13] = compound: O=C(O)c1ccc2c(c1)nc(Nc1cccc(Cl)c1)c1ccncc12 [silmitasertib]
# Procedure, shortened: as §1
# [14] = compound: O=C1NC(=O)C(c2cnc3ccccn23)=C1c1cn2c3c(cc(F)cc13)CN(C(=O)N1CCCCC1)CC2
# Procedure, shortened: as §1
# [15] = compound: c1cn2cc(-c3ccc4cn[nH]c4c3)nc(Nc3ccc(N4CCOCC4)cc3)c2n1 [entospletinib]
# Procedure, shortened: as §1
# Sequence of UniProt P24863 (P24863 whole entry, looked up): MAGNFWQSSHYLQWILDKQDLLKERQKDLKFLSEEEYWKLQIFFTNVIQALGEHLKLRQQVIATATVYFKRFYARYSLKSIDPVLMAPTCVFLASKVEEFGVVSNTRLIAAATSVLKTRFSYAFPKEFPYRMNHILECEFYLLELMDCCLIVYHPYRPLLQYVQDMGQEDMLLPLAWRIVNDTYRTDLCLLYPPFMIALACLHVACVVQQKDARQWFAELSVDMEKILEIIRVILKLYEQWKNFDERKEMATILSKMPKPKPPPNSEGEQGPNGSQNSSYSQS
# Sequence of UniProt P55212 (P55212 whole entry, looked up): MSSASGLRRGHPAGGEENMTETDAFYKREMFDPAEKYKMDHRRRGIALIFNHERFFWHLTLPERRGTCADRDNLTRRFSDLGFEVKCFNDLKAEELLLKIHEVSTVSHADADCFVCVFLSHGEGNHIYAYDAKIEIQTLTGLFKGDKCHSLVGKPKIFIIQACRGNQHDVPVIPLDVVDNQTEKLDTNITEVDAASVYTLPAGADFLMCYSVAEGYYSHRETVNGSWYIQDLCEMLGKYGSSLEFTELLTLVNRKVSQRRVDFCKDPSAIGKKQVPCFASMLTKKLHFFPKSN
# Sequence of UniProt P54132 (P54132 whole entry, looked up): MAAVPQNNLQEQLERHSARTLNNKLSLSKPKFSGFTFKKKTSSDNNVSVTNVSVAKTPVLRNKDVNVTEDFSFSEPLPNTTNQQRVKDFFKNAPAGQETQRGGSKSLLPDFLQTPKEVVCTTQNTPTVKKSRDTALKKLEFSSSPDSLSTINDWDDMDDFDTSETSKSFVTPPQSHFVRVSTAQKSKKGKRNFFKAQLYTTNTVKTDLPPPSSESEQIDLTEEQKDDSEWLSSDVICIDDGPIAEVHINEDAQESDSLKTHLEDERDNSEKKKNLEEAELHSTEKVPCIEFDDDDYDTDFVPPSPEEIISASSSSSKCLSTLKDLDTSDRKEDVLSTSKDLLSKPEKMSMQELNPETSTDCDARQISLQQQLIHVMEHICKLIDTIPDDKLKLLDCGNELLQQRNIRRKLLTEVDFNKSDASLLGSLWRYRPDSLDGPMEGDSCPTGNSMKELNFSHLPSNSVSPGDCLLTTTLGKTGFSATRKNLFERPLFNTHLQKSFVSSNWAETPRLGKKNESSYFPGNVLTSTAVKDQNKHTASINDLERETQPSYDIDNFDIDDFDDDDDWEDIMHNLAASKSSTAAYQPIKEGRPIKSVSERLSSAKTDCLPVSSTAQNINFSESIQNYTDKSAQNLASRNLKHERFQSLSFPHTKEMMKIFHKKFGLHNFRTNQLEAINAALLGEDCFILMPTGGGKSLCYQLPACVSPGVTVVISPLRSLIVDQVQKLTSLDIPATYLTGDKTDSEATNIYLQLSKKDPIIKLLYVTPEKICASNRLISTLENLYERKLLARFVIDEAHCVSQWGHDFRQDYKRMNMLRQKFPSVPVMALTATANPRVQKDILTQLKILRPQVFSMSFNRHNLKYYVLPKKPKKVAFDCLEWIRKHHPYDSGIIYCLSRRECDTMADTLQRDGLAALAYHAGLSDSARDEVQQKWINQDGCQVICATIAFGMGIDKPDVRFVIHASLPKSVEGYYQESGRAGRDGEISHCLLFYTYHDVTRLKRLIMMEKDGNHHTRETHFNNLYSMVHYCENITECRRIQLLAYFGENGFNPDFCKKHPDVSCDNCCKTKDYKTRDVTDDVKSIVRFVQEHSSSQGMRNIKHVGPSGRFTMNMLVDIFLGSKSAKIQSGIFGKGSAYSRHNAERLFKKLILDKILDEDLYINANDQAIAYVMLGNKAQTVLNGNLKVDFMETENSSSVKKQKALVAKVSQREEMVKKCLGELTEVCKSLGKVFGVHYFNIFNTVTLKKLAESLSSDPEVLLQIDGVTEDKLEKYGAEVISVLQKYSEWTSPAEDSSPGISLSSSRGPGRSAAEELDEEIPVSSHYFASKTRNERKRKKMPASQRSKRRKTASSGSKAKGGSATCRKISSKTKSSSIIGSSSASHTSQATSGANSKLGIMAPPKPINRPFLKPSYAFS
# Sequence of UniProt O60566 (O60566 whole entry, looked up): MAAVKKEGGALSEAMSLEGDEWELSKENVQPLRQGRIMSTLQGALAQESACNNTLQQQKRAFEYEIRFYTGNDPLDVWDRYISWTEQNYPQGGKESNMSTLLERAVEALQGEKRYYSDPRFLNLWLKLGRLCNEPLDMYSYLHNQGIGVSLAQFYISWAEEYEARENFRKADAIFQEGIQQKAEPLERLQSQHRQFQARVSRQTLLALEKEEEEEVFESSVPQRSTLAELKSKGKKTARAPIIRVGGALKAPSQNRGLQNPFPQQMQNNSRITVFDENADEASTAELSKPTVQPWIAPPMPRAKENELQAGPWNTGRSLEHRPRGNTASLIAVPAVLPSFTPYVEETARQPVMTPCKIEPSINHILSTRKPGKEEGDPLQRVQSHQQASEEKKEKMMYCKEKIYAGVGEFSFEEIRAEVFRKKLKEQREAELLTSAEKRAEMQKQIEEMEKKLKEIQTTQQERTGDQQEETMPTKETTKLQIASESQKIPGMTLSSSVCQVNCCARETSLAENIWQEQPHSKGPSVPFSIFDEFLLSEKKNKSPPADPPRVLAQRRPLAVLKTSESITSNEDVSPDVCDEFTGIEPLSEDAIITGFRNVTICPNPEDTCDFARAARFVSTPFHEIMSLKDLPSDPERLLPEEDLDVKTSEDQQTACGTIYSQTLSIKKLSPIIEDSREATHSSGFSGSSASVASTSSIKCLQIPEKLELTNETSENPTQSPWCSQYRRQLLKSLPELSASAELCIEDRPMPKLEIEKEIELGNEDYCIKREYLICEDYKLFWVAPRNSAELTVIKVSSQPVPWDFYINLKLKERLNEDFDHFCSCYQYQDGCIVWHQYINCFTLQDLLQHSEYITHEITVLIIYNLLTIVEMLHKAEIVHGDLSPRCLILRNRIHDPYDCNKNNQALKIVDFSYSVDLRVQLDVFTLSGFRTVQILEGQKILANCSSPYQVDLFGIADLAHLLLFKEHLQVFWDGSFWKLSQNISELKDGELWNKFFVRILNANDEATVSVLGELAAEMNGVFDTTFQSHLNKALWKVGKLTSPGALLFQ
# Sequence of UniProt Q9NW68 (Q9NW68 whole entry, looked up): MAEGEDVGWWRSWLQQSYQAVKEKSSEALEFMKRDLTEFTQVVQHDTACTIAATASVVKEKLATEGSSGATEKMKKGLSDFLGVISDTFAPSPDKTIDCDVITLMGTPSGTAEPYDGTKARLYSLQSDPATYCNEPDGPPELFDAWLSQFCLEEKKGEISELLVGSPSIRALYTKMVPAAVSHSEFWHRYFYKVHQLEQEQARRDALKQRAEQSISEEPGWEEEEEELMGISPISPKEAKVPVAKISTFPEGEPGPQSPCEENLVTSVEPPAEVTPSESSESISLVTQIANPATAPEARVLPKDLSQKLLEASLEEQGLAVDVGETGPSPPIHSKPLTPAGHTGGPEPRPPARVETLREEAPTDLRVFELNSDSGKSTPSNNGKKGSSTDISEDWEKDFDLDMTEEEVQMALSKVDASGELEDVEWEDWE
# Sequence of UniProt P98196 (P98196 whole entry, looked up): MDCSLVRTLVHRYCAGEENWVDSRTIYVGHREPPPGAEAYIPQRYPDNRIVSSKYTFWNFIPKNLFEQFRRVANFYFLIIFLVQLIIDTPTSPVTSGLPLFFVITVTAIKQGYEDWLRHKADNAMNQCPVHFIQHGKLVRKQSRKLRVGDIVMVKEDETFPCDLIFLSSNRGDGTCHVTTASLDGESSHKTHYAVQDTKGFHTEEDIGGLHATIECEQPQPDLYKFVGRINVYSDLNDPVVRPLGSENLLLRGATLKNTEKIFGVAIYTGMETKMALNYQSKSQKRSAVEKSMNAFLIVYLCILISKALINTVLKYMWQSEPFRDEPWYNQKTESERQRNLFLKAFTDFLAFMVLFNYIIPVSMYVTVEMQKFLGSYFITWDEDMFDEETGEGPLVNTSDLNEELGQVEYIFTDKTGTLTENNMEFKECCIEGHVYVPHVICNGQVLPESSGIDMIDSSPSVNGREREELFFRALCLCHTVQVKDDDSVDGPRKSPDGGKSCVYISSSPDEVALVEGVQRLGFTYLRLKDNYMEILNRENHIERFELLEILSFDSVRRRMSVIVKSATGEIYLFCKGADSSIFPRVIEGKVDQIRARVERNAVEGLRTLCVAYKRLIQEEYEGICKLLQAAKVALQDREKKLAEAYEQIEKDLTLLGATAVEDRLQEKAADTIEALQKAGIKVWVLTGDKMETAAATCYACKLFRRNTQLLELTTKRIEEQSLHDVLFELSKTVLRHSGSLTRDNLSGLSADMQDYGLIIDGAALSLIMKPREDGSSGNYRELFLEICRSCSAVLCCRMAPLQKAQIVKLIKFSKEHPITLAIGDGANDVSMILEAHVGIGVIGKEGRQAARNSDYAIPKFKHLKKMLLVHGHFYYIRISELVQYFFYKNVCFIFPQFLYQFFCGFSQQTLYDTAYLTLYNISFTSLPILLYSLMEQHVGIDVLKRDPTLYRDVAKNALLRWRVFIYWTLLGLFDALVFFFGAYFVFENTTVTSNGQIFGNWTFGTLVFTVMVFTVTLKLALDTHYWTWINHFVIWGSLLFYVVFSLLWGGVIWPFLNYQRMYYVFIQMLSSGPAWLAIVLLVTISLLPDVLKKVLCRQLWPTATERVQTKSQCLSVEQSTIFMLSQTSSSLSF
# Sequence of UniProt O95674 (O95674 whole entry, looked up): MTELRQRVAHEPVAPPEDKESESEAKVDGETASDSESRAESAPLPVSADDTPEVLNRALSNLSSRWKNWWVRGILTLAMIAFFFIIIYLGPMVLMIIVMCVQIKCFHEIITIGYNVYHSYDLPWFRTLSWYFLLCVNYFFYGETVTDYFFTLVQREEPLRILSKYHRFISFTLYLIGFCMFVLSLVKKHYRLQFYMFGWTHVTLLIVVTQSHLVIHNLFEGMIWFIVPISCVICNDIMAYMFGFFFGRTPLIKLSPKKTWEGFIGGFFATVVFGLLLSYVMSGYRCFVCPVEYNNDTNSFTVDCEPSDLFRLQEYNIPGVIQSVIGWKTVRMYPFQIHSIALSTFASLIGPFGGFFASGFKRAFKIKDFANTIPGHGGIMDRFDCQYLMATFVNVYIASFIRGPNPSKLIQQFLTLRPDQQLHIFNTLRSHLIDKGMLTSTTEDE
Target,log2 fold change [1],log2 fold change [2],log2 fold change [3],log2 fold change [4],log2 fold change [5],log2 fold change [6],log2 fold change [7],log2 fold change [8],log2 fold change [9],log2 fold change [10],log2 fold change [11],log2 fold change [12],log2 fold change [13],log2 fold change [14],log2 fold change [15]
CCNC (UniProt P24863),0.013,0.035,0.04,0.202,-0.017,0,-0.049,0.048,-0.007,-0.029,0.159,-0.001,0.338,-0.092,0.029
BSDC1 (UniProt Q9NW68),0.016,-0.009,0.018,0.027,-0.018,-0.024,-0.093,0.003,-0.023,0.016,-0.073,0.13,-0.018,0.024,-0.002
BUB1B isoform 3 (UniProt O60566),0.007,-0.012,-0.015,0.014,0.024,-0.076,-0.013,0.028,-0.003,-0.004,0.004,-0.376 (active),0.015,0.006,0.013
CASP6 (UniProt P55212),0.018,0.017,0.005,-0.026,-0.001,0.013,-0.027,-0.034,0.003,0.023,-0.014,-0.049,0.045,-0.018,-0.01
BLM (UniProt P54132),-0.002,0.014,-0.013,0,0.048,0.109,0.041,-0.013,-0.025,0.018,0.03,-0.056,0.044,0.003,-0.002
ATG4B (UniProt Q9Y4P1),0.045,0.001,-0.049,0.008,0.044,-0.055,-0.019,0.024,-0.05,0.005,-0.009,-0.274 (active),0.043,-0.014,0.021
CALB2 (UniProt P22676),0.098,-0.085,-0.037,0.056,0.016,0.091,-0.079,-0.006,-0.004,0.046,0.067,0.156,0.017,0.063,0.019
CAMLG (UniProt P49069),0.048,-0.082,0.017,-0.069,0.064,0.01,-0.084,0.005,-0.009,0.046,-0.009,-0.15,-0.027,0.006,0.001
BET1 (UniProt O15155),0.038,0.052,-0.015,-0.011,0,0.023,-0.063,-0.005,-0.057,-0.005,0.015,-0.042,-0.008,-0.01,0.035
BRD4 (UniProt O60885),0.034,-0.009,-0.018,0.019,-0.001,-0.091,-0.019,0.013,-0.051,-0.008,0.01,-0.115,-0.011,-0.02,-0.028
CCDC51 (UniProt Q96ER9),-0.037,-0.049,-0.016,0.035,-0.014,0.017,-0.082,0.02,-0.015,-0.04,0.002,0.153,0.011,0.015,-0.046
CCDC47 (UniProt Q96A33),-0.012,-0.009,-0.016,0.025,-0.009,0.006,-0.025,0.014,0.019,-0.023,0.002,0.207 (active),0.026,0.011,-0.007
ATP11A (UniProt P98196),-0.046,-0.053,0.018,0.011,0.035,0.002,0.019,0.043,-0.045,-0.012,0.168,-0.265 (active),0.106,0.009,-0.054
CHD5 (UniProt Q8TDI0),-0.007,0.021,0.038,-0.022,0.007,-0.082,0.005,0.02,-0.019,0.01,0.059,-0.261 (active),0.007,0.042,0.025
CDC25C (UniProt P30307),0.039,-0.037,0.042,-0.048,0.004,0.056,-0.004,0.025,0.015,0.05,-0.019,-0.271 (active),0.009,0.026,-0.01
CDS2 (UniProt O95674),-0.035,-0.093,0.073,0.062,-0.005,-0.045,0.093,-0.01,0,-0.152,0.007,0.093,0.024,-0.065,-0.028
ATXN2 (UniProt Q99700),-0.04,0.023,0.023,-0.003,0.047,-0.065,0.014,0.045,0.011,-0.028,0.024,-0.282 (active),-0.01,-0.005,-0.008
CDK13 (UniProt Q14004),-0.081,0,0.004,-0.051,0.005,0.068,0.032,-0.039,0.033,0.131,-0.089,-0.088,0.093,-0.012,-0.013
CHCHD1 (UniProt Q96BP2),-0.09,-0.023,0.084,-0.043,-0.097,-0.174,-0.03,0,-0.023,-0.019,0.131,0.055,-0.039,-0.014,-0.081
